Laboratory results as given in PubChem BioAssay (NCI).
This is part of a sample that, as a whole, favours compounds with a hit. Of some 83,000 tested, about 20% had one in any assay.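 48-hour exposure, single concentration, 96-well plates; percent growth endpoint where 0 means no net growth. Active: below 10.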 Unmarked numbers belong to inactive results. Activity calls are given as the source filed them.

Legend:
Test in all cases: NCI-60 one-dose screen, 48 h (100 = growth as untreated, 0 = no growth, -100 = all killed)
Conditions in all cases: 10 µM unless noted
NCI-H23 lung = tested on: NCI-H23 lung
NCI-H226 lung = tested on: NCI-H226 lung
NCI-H322M lung = tested on: NCI-H322M lung
HOP-62 NSCLC = tested on: HOP-62 NSCLC
NCI-H460 lung = tested on: NCI-H460 lung
HOP-92 NSCLC = tested on: HOP-92 NSCLC
NCI-H522 lung = tested on: NCI-H522 lung
A549/ATCC NSCLC = tested on: A549/ATCC NSCLC
786-0 renal = tested on: 786-0 renal
COLO 205 colon = tested on: COLO 205 colon
DU-145 prostate = tested on: DU-145 prostate
K-562 leukemia = tested on: K-562 leukemia
MALME-3M melanoma = tested on: MALME-3M melanoma
MDA-MB-231 breast = tested on: MDA-MB-231 breast
RXF 393 renal = tested on: RXF 393 renal
SF-268 CNS = tested on: SF-268 CNS
SF-539 CNS = tested on: SF-539 CNS
UACC-257 melanoma = tested on: UACC-257 melanoma
M14 melanoma = tested on: M14 melanoma
SF-295 CNS = tested on: SF-295 CNS

| SMILES | growth (NCI-H23 lung) | growth (NCI-H226 lung) | growth (NCI-H322M lung) [%] | growth (HOP-62 NSCLC) | growth (NCI-H460 lung) | growth (HOP-92 NSCLC) | growth (NCI-H522 lung) | growth (A549/ATCC NSCLC) | growth (786-0 renal) | growth (COLO 205 colon) | growth (DU-145 prostate) | growth (K-562 leukemia) | growth (MALME-3M melanoma) | growth (MDA-MB-231 breast) | growth (RXF 393 renal) | growth (SF-268 CNS) | growth (SF-539 CNS) | growth (UACC-257 melanoma) | growth (M14 melanoma) | growth (SF-295 CNS) |
| --- | --- | --- | --- | --- | --- | --- | --- | --- | --- | --- | --- | --- | --- | --- | --- | --- | --- | --- | --- | --- |
| COc1ccc(N2CCN(Cc3cc(C(=O)/C=C/c4c[nH]c5ccccc45)ccc3O)CC2)cc1 | 102% | 100% | 100 | 89% | 106% | 89.9% | 95.2% | 102% | 105% | 107% | 114% | 101% | 95.6% | 103% | 104% | 101% | 96.6% | 102% | 102% |  |
| COc1ccc(-c2cnnn2-c2nonc2-n2cccc2)cc1OC | 67.8% | 88.8% | 96.8 | 55.8% | 40.7% | 72% | 27.4% | 47.2% | 88.3% | 44.4% | 80.9% | 3.29% (active) | 25.1% | 65.7% | 75.6% | 71.8% |  | 79.6% | 39.9% |  |
| Cc1ccc(Cc2c(C=O)nc(N)[nH]c2=O)c2ccccc12 | 97.7% | 98.6% | 119 | 96.2% | 109% | 91.9% | 118% | 86.6% | 89.8% | 95.5% | 113% | 107% | 98.2% | 107% | 106% |  | 102% | 93.2% | 101% | 118% |
| COc1ccc(C2C=C(c3ccc(N)cc3)N=C3SC=CN32)cc1OC (stereo unspecified) | 101% | 107% | 102 | 108% | 116% | 109% | 101% | 99.7% | 104% | 114% | 107% | 97.5% | 92.8% | 123% | 110% | 104% | 99.9% | 103% | 106% |  |
| COc1cc(-c2nn(-c3cccc(NC(=O)Nc4cccc(C(F)(F)F)c4)c3)cc2-c2ccncc2)ccc1Cl | -12.4% (active) | 4.3% (active) | 21.7 | -29.8% (active) | -7.91% (active) | -33.6% (active) | -30.8% (active) | -14% (active) | -15% (active) | -88.9% (active) | 9.75% (active) | 1.6% (active) | -32.1% (active) | -28.8% (active) | -69.8% (active) | 2.35% (active) | -34.2% (active) | -52.9% (active) | -61.5% (active) |  |
| O=c1c2sc3ncccc3c2nnn1-c1ccccc1 | 99.1% | 100% | 114 | 105% | 106% | 97.5% | 111% | 102% | 100% | 114% | 115% | 93.3% | 105% | 97.2% | 101% | 102% | 102% | 102% | 108% |  |
| O=S(=O)(NCCNc1nccc(-c2c(-c3cccc(O)c3)nc3sccn23)n1)c1ccc(F)cc1 | 87% | 91.8% | 90.4 | 103% | 67.3% | 92.8% | 64.4% | 52% | 77% | 37.6% | 78.6% | 47.8% | 18.3% | 77.6% | 52.5% | 73.3% | 96.5% | -0.678% (active) | 27.3% |  |
| Cc1cc(C)n(-c2nnc3n2N=C(c2ccc(-c4ccccc4)cc2)CS3)n1 | 75.7% | 68.4% | 71.1 | 54.7% | 45.1% | -2.12% (active) | 29.2% | 31.5% | 59.9% | 39.8% | 66.2% | 6.94% (active) | 43.5% | 51.1% | 5.5% (active) | 56.7% | 38.7% | 53.7% | 30% |  |
| O=C(Nc1cccc(-n2cc(-c3ccncc3)c(-c3ccc(Cl)c(O)c3)n2)c1)Nc1ccc(Cl)c(Cl)c1 | 13.5% | 24.7% | 40.6 | 34.4% | 6.5% (active) | -20.2% (active) | -6.8% (active) | 4.51% (active) | 30.1% | 30.2% | 25.9% | 11.4% | 10.3% | -0.72% (active) | 4.46% (active) | 29.1% | 37% | -17.3% (active) | 17.2% |  |
| CN(C)c1nc2c(N)ncnc2n1C1OC(CO)C(O)C1O (stereo unspecified) | 110% | 104% | 122 | 103% | 121% | 98.1% | 108% | 106% | 99.2% | 108% | 118% |  | 88% | 116% | 113% | 105% | 101% | 105% |  | 111% |
| CCc1cnc(=S)n(-c2ccccc2)c1 | 88.5% | 110% | 117 | 103% | 116% | 97.8% | 105% | 98.3% | 99.9% | 120% | 104% | 117% |  | 107% | 129% | 100% | 101% | 120% | 106% |  |
| O=C1c2c(Cl)c(Cl)c(Cl)c(Cl)c2C(=O)C2(Cl)CC=CCC12Cl (stereo unspecified) | 10% | 73% | 72.6 | -90.2% (active) | 50.3% | -58.1% (active) | -80.7% (active) | 74.1% | 0.0645% (active) | -77.3% (active) | -74.2% (active) |  | -3.27% (active) | 18.2% | -78.3% (active) | -96.2% (active) | 48.1% | -34.4% (active) | -12% (active) | 106% |
| C=C(C)[C@@H]1C[C@@H]2Cc3cc(F)ccc3N1O2 | 96.6% | 99.1% | 104 | 94.4% | 102% | 56.1% | 91.3% | 97.9% | 103% | 106% | 114% |  | 83% | 99.8% | 108% | 101% | 95.6% | 99.1% | 95.5% | 106% |
| Cc1ccc2ccccc2c1C[n+]1ccccc1 | 86.5% | 99.3% | 109 | 84.8% | 114% | 79.3% | 100% | 99.1% | 102% | 112% | 117% |  | 108% | 77.8% | 105% | 106% | 105% | 113% | 111% | 101% |
| Nc1cc2c(cc1C(=O)c1cccc(F)c1)OCCO2 | 95.4% | 91.4% | 98.5 | 95% | 104% | 72.9% | 87.3% | 91.6% | 94% | 111% | 109% |  | 109% | 102% | 104% | 98.4% | 103% | 93.4% | 107% | 94.5% |
| Cc1ccc(-c2cc3nc(C(Cl)Cl)nc(-c4cccnc4)n3n2)cc1 | -32.5% (active) | 75.7% | 18.2 | -8% (active) | -10.5% (active) | -2.25% (active) | 4.51% (active) | -14.2% (active) | 69.5% | -82.6% (active) | -22% (active) | 9.52% (active) | 5.51% (active) | 2.53% (active) |  | 25.7% | 63% | 86% | 61% | 4.01% (active) |
